Compounds with a hit are over-represented: about 20% of the library has one in this group of screens.
Shiga inhibitor – Shiga toxin inhibition; inhibition, % at 38.7 µM; 9.2% of 290,000 active; AID 2315; Vero cells, Shiga toxin protein synthesis inhibition reporter; in the data active = inhibition mostly above about 28%, no sharp cut-off; inactive = mostly below about 43%; note: 0% is about no effect
CHX counter – counter-screen for Shiga toxin inhibitors: cycloheximide protein synthesis inhibition; 12% of 300,000 active; max response, %; cell reporter, cycloheximide protein synthesis inhibition counterscreen; in the data active = max response mostly above about 13%, no sharp cut-off; inactive = mostly below about 14%; note: read at 38.3 µM for the half of the compounds with a filed dose; 0% is about no effect
Pf growth 48h – inhibits P. falciparum growth in the first generation, 48 h. P. falciparum luciferase growth in erythrocytes, 48 h. Potency, µM (titrated, usually from 28.7 µM), for the others: at the top dose activity change, negative = inhibition, actives largely listed as inhibitors. 5.9% of 310,000 active. AID 504832; note: potency is the fitted concentration of half-maximal effect; % is set by controls: 0 for no effect and ±100 for the full control effect
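Read-out is firefly luciferase luminescence from an integrated reporter in P. falciparum, so falling signal marks reduced parasite growth. Infected erythrocytes were at 2% hematocrit and 0.1% parasitemia (final) in Albumax-supplemented RPMI 1640.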
HCMV inh – blocks human cytomegalovirus replication | HFF cells, HCMV-luciferase reporter, 72 h; active compounds read low | AID 1259415 | 4.5% of 410,000 active | activity change, negative = inhibition, % at 57.5 µM; in the data active = activity change below about -60%; inconclusive = no clear call, values can overlap the other calls; inactive = above about -39%; note: % is set by controls: 0 for no effect and ±100 for the full control effect
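Cell-based, HFFs, 1000 cells/well, 16 h 37C; cpds in DMSO + HCMV-luc, MOI 1 PFU/cell; 72 h 37C; OneGlo luminescence after 5 min RT; norm. to buffer vs Salinomycin 10uM.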
Pf growth 96h – inhibits malaria parasite growth, 96 h. P. falciparum luciferase reporter growth, 96 h. Potency, µM (doses to about 28.7 µM), for the others: at the top dose activity change, negative = inhibition, most hits filed as inhibitors. 6.9% of 320,000 active; note: potency is the fitted concentration of half-maximal effect; % is set by controls: 0 for no effect and ±100 for the full control effect
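Readout is luminescence from an integrated firefly luciferase in P. falciparum. Red cells, 2% hematocrit and 0.05% parasitemia final, were cultured with compound through two parasite generations (96 hours) at 37 C, 5% CO2.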
Numbers without * were called inactive; i = inactive; ? = inconclusive; . = no result given; [ ] = dose if it differs, or a comment. Unless noted, calls come from the whole dose curve; as a rule, active = well fitted inhibition curve with a large enough effect; inconclusive = small, poorly fitted or top-dose-only effect, or another doubt; inactive = no such curve, though single readings can be large or run the other way.

SMILES	Shiga inhibitor	CHX counter	Pf growth 48h	HCMV inh	Pf growth 96h
CN(c1ccc([N+](=O)[O-])cc1C(=O)Nc1ccccc1)C1CCCCC1	4	-1	-19%	6	?
Nc1nnc(CC(=O)N/N=C/c2cccc([N+](=O)[O-])c2)s1	-13	-5	32%	-12	5%
COc1ccc(/C=N/N(C)C2=NS(=O)(=O)c3ccccc32)cc1	-4	-6	.	11	12µM*
COc1cc(C2c3cc4c(cc3CC3COC(=O)C32)OCO4)cc(OC)c1O (stereo unspecified)	.	.	.	-90*	.
CCc1nc2ccc(C(=O)N3CCN(C(=O)c4ccco4)CC3)cn2c1N(C)Cc1nccs1	.	.	.	0	.
CCC(=O)N1CCc2cc(Br)cc(S(=O)(=O)NCCN3CCCC3)c21	-9	-1	.	8	28%
CCCCOc1ccc(CN2CCCCC2)cc1	45*	17*	18%	-12	-18%
O=C(C1=C[C@@H](c2csc3ccccc23)C[C@@H](OCc2ccc(CO)cc2)O1)N1CCN(Cc2ccccc2)CC1	-6	-2	?	.	5.2µM*
Cc1ccc(NC(=S)c2ccncc2)c(C)c1	-3	10	20%	0	24%
CC(=O)NC(Cc1ccc(F)cc1)C(=O)NC1CCN(C(=O)Nc2ccc(F)cc2)CC1 (stereo unspecified)	-7	-2	-8%	11	-3%
CCOC(=O)C1(c2ccccc2)CCN(CCC(=O)Nc2ccccc2OC)CC1	-4	-9	?	-25	?
O=C(CCNC(=O)c1ccc([N+](=O)[O-])cc1)Nc1cccc(S(=O)(=O)N2CCCCCC2)c1	.	.	-15%	-3	-4%
O=C(CCl)N(CCc1ccccc1)CCc1ccccc1	-3	19	12µM*	-100*	?
CC(=O)c1cccc(-c2ccnc3c2CC(C(=O)Nc2ccc4c(c2)OCO4)O3)c1 (stereo unspecified)	.	.	.	-29	.
CCOc1ccc(NC(=O)CCc2nnc3ccc(N4CCN(C)CC4)nn23)cc1	26	-3	36%	12	-20%
CCOc1ccc(CNC(=O)Cn2c(=O)c3cccn3c3ccc(F)cc32)cc1OC	.	.	.	38	.
CC(C)CCNC(=O)CCn1nc(-c2ccc(Cl)cc2)ccc1=O	-12	-4	0%[0.00184 µM]	15	?
NC(N)=NS(=O)(=O)c1ccc(N/C=C/C(=O)c2ccc(Cl)c(Cl)c2)cc1	-10	2	?	?	-25%
O=C(Cc1ccc(Cl)cc1)Nc1ccc2oc(=O)ccc2c1	7	-6	0%	-64*	-6%
Cc1cc(C)n(-c2nnc(NC(C)(C)C)nn2)n1	54*	26*	209%	93	181%
Cc1cc(NC(=O)CSc2nc3c(c(=O)n2CCc2ccccc2)SC(C)C3)no1 (stereo unspecified)	-6	-5	?	-3	?
Cc1c(C(=O)N2CCOCC2)sc(NC(=O)Cc2ccccc2)c1C#N	-15	1	-7%	36	0%
O=C(CC1Sc2ccccc2NC1=O)Nc1cccc(-c2nnc3n2CCCCC3)c1 (stereo unspecified)	97*	13	9.3µM*	18	13µM*
Cc1c(Cl)cccc1NC(=O)c1cc(C2CC2)on1	102*	35*	.	-11	-85%
O=C(O)c1cc(-c2ccccc2)n(-c2ccc(Cl)cc2)n1	-8	-4	17%	0	49%
SMILES	Shiga inhibitor	CHX counter	Pf growth 48h	HCMV inh	Pf growth 96h
Nc1nc(NC(=O)c2cccnc2)nn1-c1ccccc1	12	13	.	30	59%
CCOc1ccc(S(=O)(=O)/N=C(/Nc2ccc(S(N)(=O)=O)cc2)c2ccccc2)cc1	.	.	.	-103*	.
O=C(COC(=O)c1ccc[nH]c1=O)NCCc1ccc(Cl)cc1Cl	98*	79*	292%	27	i
O=C(Nc1cccc(F)c1)Nc1cnccn1	11	8	29%	?	?
N#Cc1c2n(c(=S)n(-c3ccccc3)c1=O)CCCCC2	-7	14*	?	-35	15%
CCOc1ccc(S(=O)(=O)N(CC(=O)Nc2ccc(OC)c(Cl)c2)c2ccccc2)cc1	.	.	.	-60*	.
O=C(NCC(O)c1ccccc1)c1ccccc1 (stereo unspecified)	60*	32*	233%	34	262%
CCCCCCN(C(=O)CCl)c1ccccc1	9	12	?	-100*	?
CC1CCN(c2ccc(NC(=S)NC(=O)c3ccco3)cc2)CC1	72*	19*	?	?	?
CCCCCn1c(=O)c(C(=O)NCc2ccccc2Cl)c(O)c2ccccc21	.	-4	7.4µM*	-74*	?
Nc1ccn([C@@H]2O[C@H](CNCc3cc(Br)ccc3OCc3ccccc3)[C@@H](O)[C@H]2O)c(=O)n1	.	.	.	-9	.
C=C(C)c1cccc(C(C)(C)NC(=O)N(C)C2CCN(C)CC2)c1	-18	-3	?	2	-10%
Cc1ccc(F)cc1NC(=O)c1cnccn1	11	10	26%	-34	13%
CC(C)(C)OC(=O)N1CCC[C@H]1C(=O)OCC(=O)Nc1cc(S(C)(=O)=O)ccc1Cl	.	.	5%	5	-4%
COc1ccc(C)cc1S(=O)(=O)N1CCN(C(=O)c2ncoc2-c2cccc(F)c2)CC1	-5	-5	2%	6	0.66µM*
O=C(c1cc(F)ccc1F)N1CCC(N2CCC(C(=O)N3CCCC3)CC2)CC1	2	17*	-17%	38	15%
NC(=O)C1CCCN1 (stereo unspecified)	-16	-2	2%	-25	24%
CC(C)(C)c1ccc(C(=O)Oc2ccccc2CCC(=O)O)cc1	5	5	-1%	67	0%
CCCCn1nc(C(=O)N(C)C2CCCCC2)c2ccccc2c1=O	.	.	?	-106*	?
COc1cccc(S(=O)(=O)N2CCN(C(=O)c3ccco3)CC2)c1	-1	-3	-1%	-86*	?
CCN(CC)CCCNc1nc2ccccc2c2[nH]c3ccc(OC)cc3c12	.	.	.	-93*	.
CCC(C)Sc1ccc([C@H]2N[C@@](CC(C)C)(C(=O)OC)[C@H]3C(=O)N(CC)C(=O)[C@@H]23)cc1 (stereo partly specified)	.	.	9.3µM*	-10	?
O=C(c1ccccc1)N1CCN(C(=O)c2nn3c(C(F)(F)F)cc(-c4ccco4)nc3c2Br)CC1	18	3	10µM*	28	0%
CC(C)(C)c1ccc(C(=O)Nc2ccc(Cl)cc2)cc1	101*	43*	128%	24	110%
Cc1ccccc1Nc1nc(N)nc(CN(C)Cc2ccccc2Cl)n1	18	31*	-2%	40	?
COCCn1ccc2c(OCC(=O)Nc3cc(OC)ccc3OC)cccc2c1=O	.	.	12µM*	-7	?

Screening results: PubChem BioAssay, National Center for Advancing Translational Sciences (NCATS)
